Compounds with a hit are over-represented: about 5.8% of the library has one in this group of screens.
TRPV1 PAM = potentiators of human vanilloid receptor 1 (TRPV1); 320,000 compounds, 0.02% hits; Q8NER1; TRPV1-expressing cells, Fluo-8 calcium influx, capsaicin EC20 potentiation; potentiation, % at 8.33 µM; in the data active = potentiation above about 80%; inconclusive = between about 30% and that limit; note: 0% is about no effect
Target sequence (Q8NER1 whole entry, looked up): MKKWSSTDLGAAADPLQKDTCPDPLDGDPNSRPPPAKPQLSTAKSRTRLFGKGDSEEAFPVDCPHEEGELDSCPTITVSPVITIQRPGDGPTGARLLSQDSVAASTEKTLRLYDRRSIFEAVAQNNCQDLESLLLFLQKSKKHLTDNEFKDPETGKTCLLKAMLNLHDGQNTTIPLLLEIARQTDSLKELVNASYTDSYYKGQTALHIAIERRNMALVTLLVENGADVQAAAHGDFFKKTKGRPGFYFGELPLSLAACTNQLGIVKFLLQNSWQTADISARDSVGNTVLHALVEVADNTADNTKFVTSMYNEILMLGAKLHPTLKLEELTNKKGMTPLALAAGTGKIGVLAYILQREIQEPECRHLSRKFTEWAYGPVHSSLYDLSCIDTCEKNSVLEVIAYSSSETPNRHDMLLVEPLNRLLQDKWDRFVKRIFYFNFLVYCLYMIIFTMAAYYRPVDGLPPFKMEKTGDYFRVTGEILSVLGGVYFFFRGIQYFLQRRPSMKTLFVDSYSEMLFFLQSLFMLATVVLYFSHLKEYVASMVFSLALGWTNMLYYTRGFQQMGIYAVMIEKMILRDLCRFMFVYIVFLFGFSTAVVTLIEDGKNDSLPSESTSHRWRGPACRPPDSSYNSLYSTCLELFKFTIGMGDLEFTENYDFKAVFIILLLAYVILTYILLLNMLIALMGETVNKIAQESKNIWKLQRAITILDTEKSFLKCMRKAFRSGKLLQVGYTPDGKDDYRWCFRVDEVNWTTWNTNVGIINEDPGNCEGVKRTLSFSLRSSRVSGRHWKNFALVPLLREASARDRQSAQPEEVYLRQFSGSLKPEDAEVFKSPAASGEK
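TRPV1-expressing cells were cultured overnight at 35.5C and loaded with Fluo-8 calcium dye for 40 to 90 min at room temperature. After a 10 s baseline, compound was added and calcium influx was read kinetically for 3 min (ex 480/em 520 nm).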
uPA surface inh = inhibitors of cell surface uPA generation. cell surface uPA generation assay, qHTS. Potency, µM (doses to about 38.3 µM), for inactives: top-dose activity change, negative = inhibition, hits mostly inhibitors. 330,000 compounds, 0.31% hits. AID 540303; active = well fitted inhibition curve with a large enough effect; inconclusive = small, poorly fitted or top-dose-only effect; inactive = no such curve, though single readings can be large or run the other way; tested in mouse RAW 264.7 cells; note: potency is the fitted concentration of half-maximal effect; % is set by controls: 0 for no effect and ±100 for the full control effect; nearly all actives have a fitted effect of over 55% in size
RORgamma inh = blocks mouse ROR gamma transcriptional activity; P51450; Drosophila S2 Gal4-RORgamma UAS-luciferase reporter, 20 h; Potency, µM (titrated, usually from 53.6 µM), without a hit: top-dose activity change, negative = inhibition, actives largely listed as inhibitors; 310,000 compounds, 5.4% hits; AID 2551; note: potency is the fitted concentration of half-maximal effect; % is set by controls: 0 for no effect and ±100 for the full control effect; nearly all actives have a fitted effect of over 60% in size
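ROR gamma transcriptional activity was tracked as Gal4-UAS luciferase output in stably transfected Drosophila Schneider cells, with compound added 1 hr before 700 uM copper sulfate induction and a 20 hr ambient-temperature incubation.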
Gal4-VP16 FLuc = counter-screen for ROR gamma inhibitors: Gal4-VP16 reporter; Drosophila S2 Gal4-VP16 UAS-luciferase, luminescence, 20 h; Potency, µM (titrated, usually from 53.6 µM), for inactives: at the highest dose activity, negative = inhibition, actives largely listed as inhibitors; 310,000 compounds, 3.5% hits; AID 2546;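 note: Gal4-VP16 expression switched on by copper sulfate through the metallothionein promoter; potency is the fitted concentration of half-maximal effect; % is set by controls: 0 for no effect and ±100 for the full control effect; nearly all actives have a fitted effect of over 50% in size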
TRPV1 ag = activates the human vanilloid receptor TRPV1; activation, % at 8.33 µM; AID 540275; TRPV1-expressing cells, Fluo-8 calcium influx, agonist mode; Q8NER1; 320,000 compounds, 0.19% hits; in the data active = activation above about 80%; inconclusive = between about 30% and that limit; note: 0% is about no effect
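Cells expressing TRPV1 were dye-loaded with Fluo-8 and read kinetically: 10 s baseline, 3 min after compound (agonist portion), then 2 min after EC20 capsaicin (allosteric enhancer portion). Calcium-bound dye fluorescence at 480/520 nm.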
Numbers without * were called inactive; ? = inconclusive; . = not tested or not shown; [ ] = remark or other dose. Unless noted, calls come from the whole dose curve; as a rule, active = well fitted curve in the direction sought with a large enough effect; inconclusive = small, poorly fitted or top-dose-only effect, or another doubt; inactive = no such curve, though single readings can be large; an effect the other way counts as inactive or inconclusive.

SMILES	TRPV1 PAM	uPA surface inh	RORgamma inh	Gal4-VP16 FLuc	TRPV1 ag
Cc1ccc(OP(=O)(Nc2c(C)n(C)n(-c3ccccc3)c2=O)Oc2ccc(C)cc2)cc1	11.6	10.4%	33.8%	-0.6%	2.8
CC(C)C(=O)Nc1ccc(N2CCN(C(=O)c3cccs3)CC2)cc1	11.4	7.2%	6.6%	-1.9%	1.3
O=[N+]([O-])c1ccc(Nc2nc(NC3CCCCC3)nc(N3CCCC3)n2)cc1	-14.5	-6.6%	36.1%	?	20.9
Cc1ccc(-c2nc(CSCC(=O)N3CCCC3)c(C)o2)cc1	?	-6.6%	-0.7%	1.6%	6.4
Cc1cccc(NC(=O)c2cnc3sccn3c2=O)c1C	11.2	.	45.3%	-9.6%	0.9
CS(=O)(=O)c1ccc(C(=O)OCC(=O)NC(=O)C2CCCCC2)cc1[N+](=O)[O-]	?	-18.8%	11.2µM*	?	-1.4
CCN(CC)c1ccc(-c2n[nH]c(=S)n2-c2ccccc2)cc1	2.6	.	1.58µM*	-16.7%	3.9
CC1=NN(C(=O)c2ccccc2Cl)C(O)(c2cccnc2)C1 (configuration not stated)	-3.7	0.1%	?	?	1.4
Cc1cc(/C=N/NC(=O)C(O)(c2ccccc2)c2ccccc2)c(C)n1-c1ccc(C(=O)O)cc1	7.8	5.3%	11.2µM*	?	2.0
CC1=C(C(=O)NC2CCCc3c2cnn3-c2cccc(C)c2C)OCCO1 (configuration not stated)	-2.1	-3.4%	?	11.2µM*	15.6
NNC(=S)Nc1c(Br)cc(F)cc1Br	-2.6	18.4%	6.31µM*	?	0.1
CC(=O)Nc1ccc(N2C(=O)CC(Sc3nc4ccccc4s3)C2=O)cc1 (configuration not stated)	6.2	10.9%	2.24µM*	-2.2%[10 µM]	2.1
CN1CCN(c2ncc3nc(-c4cccc(C#N)c4)c(=O)n(C)c3n2)CC1	.	.	-19.7%	-11.3%	.
Clc1ccccc1-c1nnc(-c2ccc3c(c2)OCO3)o1	-3.9	-9.1%	-35.9%	-24.2%	?
CCn1c(CNc2nc(-c3ccccc3)cs2)nnc1SCC(=O)NCc1ccccc1	-9.2	0.8%	1.7%	-20.1%	1.7
O=C1C(Cl)=C(NC2CCc3ccccc32)C(=O)c2ncccc21 (configuration not stated)	.	.	4.47µM*	4.47µM*	.
COCCCNC(=S)NNC(=S)Nc1ccccc1	4.4	-1.2%	?	-7.6%	0.3
C=CCOC(=O)N[C@H](/C(C(=O)OC)=C(\C)NCc1ccccc1)c1ccc(Br)cc1	.	.	1.0%	-0.9%	.
O=C(CSc1cccc[n+]1[O-])Nc1ccccc1Oc1ccccc1	0.8	2.2%	6.31µM*	7.94µM*	-1.1
O=C1NC[C@@H](Cc2cccc3ccccc23)N(CCCCC2CCCCC2)C1=O	14.1	-6.9%	.	.	0.1
CN(C)C(=O)C1C2NC(=S)N(c3ccc(Cl)cc3)C1(C)Oc1ccc(Cl)cc12 (configuration not stated)	-7.5	1.0%	10µM*	?	28.3
NC1=CC(=O)c2cccc3cccc1c23	1.1	.	11.2µM*	22.4µM*	-2.3
CCCCNC(=O)C(Sc1ccccc1)c1ccccc1 (configuration not stated)	?	-2.0%	11.2%	-12.2%	-0.1
CCOC(=O)c1ccc(N2C(=O)C=CC2=O)cc1	7.5	-9.6%	10.5%	7.08µM*	0.6
O=C(NC(=S)N(Cc1ccccc1)Cc1ccccc1)c1ccccc1F	-4.5	5.0%	0.251µM*	0.708µM*	18.3
SMILES	TRPV1 PAM	uPA surface inh	RORgamma inh	Gal4-VP16 FLuc	TRPV1 ag
CCn1c(SCC(=O)NNC(=S)Nc2ccc(C)cc2)nnc1-c1ccc(Cl)cc1	3.6	2.3%	3.55µM*	1.41µM*	-6.5
OC1(c2ccc(Cl)c(C(F)(F)F)c2)CCN(CCCC(c2ccc(F)cc2)c2ccc(F)cc2)CC1	.	.	12.6µM*	10µM*	.
Cc1cc(NC(=O)/C=C/c2ccc(F)cc2)n(-c2nc3ccccc3[nH]2)n1	-10.7	4.6%	1.26µM*	1µM*	?
COc1cc(C2NC(=S)NC3=C2CCc2ccccc23)cc(OC)c1OC (configuration not stated)	-2.0	10.1%	5.62µM*	10µM*	-0.2
c1ccc(OCCCCn2cnc3ccccc32)cc1	-7.6	-2.6%	12.6µM*	?	7.4
COc1ccc(O[C@H]2C=C[C@@H](c3ccccc3)O[C@H]2COC(=O)CC/C(C)=N/O[C@@H]2O[C@H](COC(C)=O)[C@H](OC(C)=O)[C@H](OC(C)=O)[C@H]2OC(C)=O)cc1	.	.	26.2%[10 µM]	-7.1%[10 µM]	.
S=c1[nH]ccn1-c1cccc(Cl)c1Cl	3.5	13.7%	7.94µM*	?	9.8
CCOCCCNC1=C(Cl)C(=O)c2ccccc2C1=O	3.0	?	-42.5%	?	3.4
Cc1onc(-c2ccccc2)c1C(=O)N/N=C/C=C/c1ccccc1	-1.6	-4.4%	2.24µM*	3.16µM*	-1.2
CCCC(=O)Nc1ncnc2c1ncn2[C@@H]1O[C@H]2COP(=O)(O)O[C@@H]2[C@@H]1OC(=O)CCC	.	.	-7.0%[16.9 µM]	0.4%[17 µM]	.
Cc1ccc(C2=NC3(CCCCC3)NC2=S)cc1	-2.4	1.1%	2µM*	3.98µM*	2.5
CCOc1ccc(S(=O)(=O)Nc2cc(SCC(=O)O)c(O)c3ccccc23)cc1	12.7	?	10µM*	?	-1.5
COc1ccc(NC(=S)NCCc2c[nH]c3ccc(OC)cc23)c(OC)c1	-10.6	4.3%	14.1µM*	?	11.2
CN(Cc1ccncn1)C(=O)CC1C(=O)NCCN1Cc1cccc(Oc2ccccc2)c1 (configuration not stated)	6.4	-1.4%	21.1%	8.1%	1.9
CC(C)N1C(=O)S/C(=C/c2ccc3c(c2)n(C)c(=O)n3C)C1=O	-8.9	-9.8%	20.5%	-4.1%	6.1
COc1ccccc1OCCN1CSC(=S)N(C)C1	16.7	-16.3%	?	?	0.0
Cc1ccc(C)c(N2CCN(C(=O)CCCN3C(=S)NC(C)(C)CC3C)CC2)c1 (configuration not stated)	-2.2	-5.9%	5.62µM*	4.47µM*	5.1
CCCCNC(=S)N=Nc1c(O)[nH]c2ccccc12	-6.0	-2.4%	2.24µM*	5.62µM*	2.5
CC(C)(C)c1ccc(C(=O)Nc2cccnc2)cc1	7.1	?	?	1.2%	94.5*
N#Cc1c(N(CCO)CCO)nc(N)c2c(N)nc3c(c12)CC(=O)N3CC1CCCO1 (configuration not stated)	1.3	-1.3%	7.8%	3.4%	0.3
COc1ccc(N2CCN(S(=O)(=O)c3ccc(OC)c(C(=O)N4CCOCC4)c3)CC2)cc1	7.6	-1.4%	-11.3%	-0.4%	-0.4
CCOC(=O)Cn1nc(-c2ccccc2)c2cnc3ccc(C)cc3c21	23.7	-3.4%	?	?	-6.4
Cc1nc(NC(=O)COC(=O)C2CC2C)c(Cl)cc1Cl (configuration not stated)	.	-2.6%	.	.	.
CCOc1ccc(N=C2NC(=O)C(CC(=O)Nc3ccc(OC)cc3)S2)cc1 (configuration not stated)	11.1	8.4%	-6.9%	18.9%	-2.0
